In all, about 96,000 compounds went through this assay and about 65 (0.07%) were called active. What follows is part of a selection rich in actives, with near analogues and random picks from the rest. Unmarked numbers belong to inactive results. No stated cut-off is given here; in the data, active means inhibition above about 25%; inactive means the rest.

Experimental findings from PubChem BioAssay AID740 (SRMLSC, 2007) are described below.

The nature of the test: unspecified inhibition readout at 50 µM (AID 740). As to conditions: unspecified screen; active compounds read high.
For the compound `CC(C)(C)c1ccc(OCCN2CCCC2)cc1`, the inhibition (as a rule, the drop in the measured response relative to a control, in per cent) is “inactive”. Under `COc1ccc(S(=O)(=O)Nc2cc(C)c(O)cc2C(C)C)cc1` stands “inactive”; under `c1ccc(NC2=Nc3ccccc3CS2)cc1`, 0.05%. The figure for `CS(=O)(=O)c1nc(-c2cccs2)cc(C(F)(F)F)n1` is 26.1% (active); for `O=C(Nc1ccc(Cl)cc1)N1CCCC1` it is “inactive”; for `Cc1ccccc1NC(=S)C1=C(O)c2sccc2N(C)S1(=O)=O` it is “inactive”.

Turning to `CC(=O)Cc1nsc(NC(=O)c2ccc(-c3ccccc3Cl)o2)n1`, the inhibition result is “inactive”. The entry for `O=C(O)CCS(=O)(=O)c1nc(-c2cccs2)cc(C(F)(F)F)n1` is “inactive”; for `Cc1cc(C(=O)Nc2c(C)n(C)n(-c3ccccc3)c2=O)cs1` it is 28.9% (active). Regarding `COCCNC(=O)C(c1ccccc1)N(CCOC)C(=O)Cn1nnc2ccccc21` (stereo not given), the inhibition was 37.1% (active). Under `CC(NC(=O)c1ccc(F)cc1)c1ccccc1` (stereo not given) stands 1.4%; under `COc1ccc(CCN(Cc2cc3cc(C)c(C)cc3nc2Cl)C(=O)C2CC2)cc1`, “inactive”; under `O=C(NC1CCCC1)C1(c2ccccc2)CCN(S(=O)(=O)c2ccccc2)CC1`, 1.06%. In the case of `O=c1[nH]nc(Sc2ncnc3sccc23)n1CCc1ccccc1`, the inhibition is 9.99%. Turning to `CN(C)c1cccc(C(=O)Nc2ccc3nc4n(c(=O)c3c2)CCCCC4)c1`, the inhibition is 26.5% (active). In the case of `CN1C(=O)c2cccc3c(S(=O)(=O)Nc4ccccn4)ccc1c23`, the inhibition was 3.37%. Consider `Cc1ccc(NC(=S)C2=C(O)c3ccccc3N(C)S2(=O)=O)cc1`, for which the inhibition is 9.88%. Under `O=C1NC2=C(C(=O)c3ccccc32)C(c2ccccc2)N1` (stereo not given) stands 0.35%. Under `CSc1nnnn1-c1ccc(C(=O)OCC(=O)N2CCOCC2)cc1` stands “inactive”; under `Cc1cc(C(=O)OCC(=O)Nc2ccc(S(=O)(=O)N3CCOCC3)cc2)c(C)o1`, “inactive”.
